# Screening data (PubChem BioAssay)
# HTT ATP protect – protects HTT-Q103 PC12 cells, measured by ATP; PC12 HTT-Q103 induced, cytoprotection, ATP luminescence, 40 h; Potency, µM (highest dose often 56.4 µM), without a hit: cytoprotection (ATP increase), usual class: activators; 230,000 tested, 0.14% active; AID 1471; active = well fitted curve in the direction sought with a large enough effect; inconclusive = small, poorly fitted or top-dose-only effect, or another doubt; inactive = no such curve, though single readings can be large; an effect the other way counts as inactive or inconclusive; note: potency is the fitted concentration of half-maximal effect; % of control where 0% means no effect; nearly all actives have a fitted effect of over 45% in size
#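 Rat PC12, Q103 Htt exon1-GFP fusion, ecdysone promoter; tebufenozide inducer 100 nM final; compound titration; qHTS, 1500 cells/well; ATPlite luminescent read.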
# HPGD inh – blocks human HPGD enzyme activity; P15428; purified HPGD, NADH fluorescence kinetic, PGE2 substrate; Potency, µM, inactives show at the highest dose activity change, negative = inhibition, hits mostly inhibitors; 150,000 tested, 4.3% active; AID 894; note: potency is the fitted concentration of half-maximal effect; % is set by controls: 0 for no effect and ±100 for the full control effect
# Target sequence (P15428 whole entry, looked up): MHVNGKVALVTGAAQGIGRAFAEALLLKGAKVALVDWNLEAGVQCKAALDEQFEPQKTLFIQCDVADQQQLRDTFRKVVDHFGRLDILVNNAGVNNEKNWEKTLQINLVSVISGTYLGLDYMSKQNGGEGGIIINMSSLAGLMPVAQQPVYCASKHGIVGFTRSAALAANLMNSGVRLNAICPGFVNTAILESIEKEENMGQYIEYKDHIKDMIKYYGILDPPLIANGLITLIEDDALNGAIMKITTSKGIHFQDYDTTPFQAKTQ
#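 NADH formation kinetics: reaction with 30 uM PGE2 and 1 mM NAD+ (final), 20 nM enzyme, Tris-HCl pH 8 with Tween 20, after 15 min compound preincubation at room temperature. Fluorescence change, last versus first of five reads.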
# GoLoco inh red – RGS12 GoLoco-Gai1 interaction inhibition; Gai1:RGS12 GoLoco peptide FP, rhodamine, 10 min; Potency, µM (titrated, usually from 61.6 µM), for the others: top-dose activity, negative = inhibition, most hits filed as inhibitors; 230,000 tested, 0.44% active; active = well fitted inhibition curve with a large enough effect, not every such curve was filed as active; inactive = no such curve, though single readings can be large or run the other way; note: potency is the fitted concentration of half-maximal effect; % is set by controls: 0 for no effect and ±100 for the full control effect; nearly all actives have a fitted effect of over 30% in size
# Target sequence (P63096 whole entry, looked up): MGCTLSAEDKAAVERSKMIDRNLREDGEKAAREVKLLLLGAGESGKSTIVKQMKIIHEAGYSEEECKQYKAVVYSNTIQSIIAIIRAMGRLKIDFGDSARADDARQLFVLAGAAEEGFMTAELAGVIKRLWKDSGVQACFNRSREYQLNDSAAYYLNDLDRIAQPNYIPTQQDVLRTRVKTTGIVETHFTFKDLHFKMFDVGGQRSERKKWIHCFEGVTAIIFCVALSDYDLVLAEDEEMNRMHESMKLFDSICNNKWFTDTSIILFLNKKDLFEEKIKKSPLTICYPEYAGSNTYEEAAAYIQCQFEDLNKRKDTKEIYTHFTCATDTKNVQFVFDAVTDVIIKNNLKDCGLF
# PNC inhibitor – perinucleolar compartment assembly inhibition; PC3M PTB-GFP, PNC prevalence imaging, 16 h; stronger effect = lower value; activity change (PNC), negative = inhibition, % at 10 µM; 140,000 tested, 3.1% active; AID 2417;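 active = readout at or below -70, meaning at least 70% loss of cells showing the perinucleolar compartment, a nuclear body marking cancer cells; inconclusive = readout between -30 and a set limit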;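 note: plate controls were DMSO wells for no effect and camptothecin positive control wells for full effect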
#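 PC3M cells stably expressing PTB-GFP, 750–1000 cells/well, treated 16 h at 37 °C with compound (23 nl of library stock), in duplicate. After paraformaldehyde fixation and Hoechst stain, imaged at 20x; PNC prevalence scored by image analysis.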
# ALDH1A1 inh – blocks purified human ALDH1A1 activity; P00352; Purified ALDH1A1, NADH fluorescence, propionaldehyde substrate; Potency, µM (series often up to 75.3 µM), without a hit: at the top dose activity, negative = inhibition, usual class: inhibitors; 220,000 tested, 7.3% active; AID 1030;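 note: potency is the fitted concentration of half-maximal effect; plate controls were no enzyme wells and a reference inhibitor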
# HttQ103 aggreg – reduces HttQ103-GFP aggregates in PC12 cells; PC12 HttQ103-GFP aggregates, Acumen cytometry, 40 h; 220,000 tested, 1.1% active; Potency, µM (titrated, usually from 46.1 µM), for the others: at the top dose activity change, negative = inhibition, most hits filed as inhibitors; AID 1688; active = well fitted curve in the direction sought with a large enough effect; inconclusive = small, poorly fitted or top-dose-only effect, or another doubt; inactive = no such curve, though single readings can be large; an effect the other way counts as inactive or inconclusive; note: potency is the fitted concentration of half-maximal effect; % is set by controls: 0 for no effect and ±100 for the full control effect; nearly all actives have a fitted effect of over 60% in size
#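 Huntingtin Q103 exon 1–GFP aggregates in induced PC12 cells (100 nM tebufenozide) were quantified by cytometry from lysates, with compounds dosed in titration.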
# The depositor's hits bear a star; ? = inconclusive; / = no result shown; ! = a repeat was not active; [ ] = dose if it differs, or a comment. Sampled rows, rich in hits. Any-hit rate of the full collection: about 11%. Unless noted, calls come from the whole dose curve; as a rule, active = well fitted inhibition curve with a large enough effect (not every such curve was filed as active); inconclusive = small, poorly fitted or top-dose-only effect, or another doubt; inactive = no such curve, though single readings can be large or run the other way.
SMILES,HTT ATP protect,HPGD inh,GoLoco inh red,PNC inhibitor,ALDH1A1 inh,HttQ103 aggreg
C[N+](C)(C)CC(=O)N/N=C\c1c(O)ccc2ccccc12,-7%[10 µM],-6%,6%[14.2 µM],/,11%[13.5 µM],/
O=c1[nH]n2c(=O)c3c([nH]c2c1N=Nc1cccc(Cl)c1)CCCC3,-8%[1.9 µM],16µM*,-4%,-18,-2%,?
Cc1cccc(C)c1-n1c(C)cc(/C=C2\NC(=O)NC2=O)c1C,1%[10 µM],?,42%,-14,16µM*,-17%
Cc1ccc(C)c(NC(=O)c2cnn3ccccc23)c1,-103%,-10%,8%,?,-2%,13µM*
OC[C@@H]1O[C@@H](n2cnc3cncnc32)[C@@H](O)[C@H]1O,13%[1.9 µM],/,/,/,/,/
Cc1ccc(NC2=NCC(=O)N2CCc2ccccc2)cc1C,1%[10 µM],-12%,10%,-9,4%,-2%
Cc1ccccc1Nc1nnc(SCc2cc([N+](=O)[O-])cc3c2OCOC3)s1,-28%,14µM*,22%,33,?,18µM*
COc1cc(/C=C\C(=O)CC(=O)/C=C\c2ccc(O)c(OC)c2)ccc1O,9%,/,/,/,/,/
O=C(/C=C/c1cccc(Br)c1)NCC1CCCCC1,-5%[10 µM],-22%,-1%,-13,11µM*,2%
Cc1ccc(N2CC3=C(C2=O)C(c2ccccc2)NC(=O)N3C)cc1 (centres undefined),-1%,-15%,5%,-24,12%,5%
O=C(Nc1cc(Cl)c(O)c(Cl)c1)C1CCCO1 (centres undefined),-17%,25µM*,-34%,-2,?,-23%
COc1ccccc1C(=O)Nc1ccc(C2=NNC(=O)CC2C)cc1 (centres undefined),/,-15%,11%,-114*,-7%,29%
Cc1ccc(O)c(N)c1,-94%,-9%,0%,/,?,/
O=C(NC(c1ccc(Cl)cc1)c1cc(Cl)c2cccnc2c1O)c1cccnc1 (centres undefined),-71%[10 µM],-15%,-10%,4,-4%,8.9µM*
Cc1cc(=O)oc2cc(NC(=O)CC3(CC(=O)O)CCCC3)ccc12,-14%[10 µM],/,0%,/,?,-6%[9.22 µM]
O=C(c1ccccc1)c1ccccc1N1C(=O)C=CC1=O,-15%[10 µM],/,-33%,/,3.2µM*,-17%[9.22 µM]
Cc1ccc(Cl)cc1N1CCN(CC(=O)Nc2ccc3[nH]c(=O)[nH]c3c2)CC1,3%[10 µM],-7%,2%,-8,22µM*,-6%
CCOc1cc(C2NC(=O)NC(O)(C(F)(F)F)C2C(=O)c2ccc(OC)cc2)ccc1O (centres undefined),24%[10 µM],-12%,2%,-1,5.6µM*,12%
COc1cc(C=O)ccc1OCCCCOc1ccccc1[N+](=O)[O-],/,-26%,-10%,?,5µM*,5%
COc1ccc(S(=O)(=O)Nc2ccccc2C)cc1,-26%,-1%,5%,?,2%,-8%
Cc1cc(C(=O)NCc2ccccc2F)cs1,8%[10 µM],16µM*,13%,?,1%,5%
C[C@@H](C(=O)Cc1ccc2ccccc2c1)[C@@H]1C[C@@]1(C)[C@@H](NP(=O)(c1ccccc1)c1ccccc1)c1ccccc1,-84%,-16%,-2%,/,5%,/
CC(C)(C)C(=O)NC(c1ccc(Cl)cc1)[C@]1(C)C[C@H]1C1CCCCC1 (some centres undefined),?,-15%,7%,/,?,/
O=C(CN1CCN(C(=O)c2c(F)cccc2F)CC1)Nc1ccccc1F,8%,-2%,1%,?,25µM*,-14%
N=C(N)SCCCN,-5%[10 µM],-8%,3%[14.2 µM],/,5%[13.5 µM],/
SMILES,HTT ATP protect,HPGD inh,GoLoco inh red,PNC inhibitor,ALDH1A1 inh,HttQ103 aggreg
CC(=O)N(C)c1ccc(N=Nc2c(C)[nH]n(C(N)=S)c2=O)cc1,-16%,/,-5%,/,?,12%
Brc1ccccc1-c1nnc(-c2cccnc2)o1,-31%,-11%,5%,-81*,-4%,-5%
C[Si](C)(C/C=C/CC[C@H](O)C1=CCCCC1=O)c1ccccc1,-26%,-10%,-1%,/,3%,/
Cc1[nH]n(-c2ccc(S(=O)(=O)O)cc2)c(=O)c1N=Nc1ccccc1,-1%[10 µM],-7%,8%[14.2 µM],/,-7%[13.5 µM],/
CC1(C(=O)CSc2ncn[nH]2)CCC(=O)O1 (centres undefined),-37%,-7%,-3%,-4,?,4%
CCCC(=O)Nc1cccc(-c2nc3cc(C)c(C)cc3o2)c1,-62%,?,13%,35,?,-10%
O=C(CSc1n[nH]c(-c2cccnc2)n1)Nc1ccccc1,4%[10 µM],10µM*,-6%,-30,1%,-13%
O=C1C(Cl)=C(NCC2CCCO2)C(=O)N1C1CCCCC1 (centres undefined),2%,-25%,7%,59,4µM*,0%
CC=C(Cl)Cl,-54%,0%,-1%,/,0%,/
CC(=O)Nc1ccc(S(=O)(=O)N2CCN(c3cc4c(cc3[N+](=O)[O-])n(C)c(=O)n4C)CC2)cc1,-17%,-1%,-3%,?,-4%,-23%
COc1ccc(C(=O)NCCC2=CCCCC2)cc1,-15%[10 µM],-24%,1%,4,-2%,4%
CCOc1ccc(CCN2C(=O)C3C4C=CC(C4)C3C2=O)cc1OCC (centres undefined),-9%[10 µM],-12%,2%,?,3.5µM*,11%
Cc1cc(=O)oc2cc(O)cc(O)c12,-2%,?,-9%,/,?,/
O=C(COc1ncnc2ccc(Br)cc12)NCc1ccco1,3%[10 µM],/,6%,/,/,-35%[9.22 µM]
COc1ccc(CCC(C)NC2C3CC4CC(C3)CC2C4)cc1 (centres undefined),-9%,-3%,-2%,-108*,12%,20%
COc1cccc(-n2nnc3c(=O)n(CC(=O)N4CCC(Cc5ccccc5)CC4)cnc32)c1,-12%,-25%,19%,10,2µM*,-14%
CCN(c1ccc(NC(=O)COC(=O)/C=C/c2cccs2)cc1)C(C)C,22%[10 µM],/,-10%,/,0.13µM*,21%
COc1ccc2c(c1)O[C@@H](c1cccc(C(F)(F)F)c1)[C@H](OC(=O)NCCOc1ccccc1)C2=O,/,-7%,0%,/,13%,/
Fc1ccc(/C=N/NC(=S)Nc2cccnc2)cc1,-46%,/,6%,/,22µM*,11%
COc1cc2c(cc1C1NC(=S)NC(C)=C1C(=O)N(C)C)CCCC2 (centres undefined),/,-9%,-119%,47,3%,-12%
O=C(c1ccco1)[C@@H]1[C@@H]2C(=O)N(c3ccccc3)C(=O)[C@@H]2C2c3ccccc3C=CN21 (some centres undefined),-1%[0.074 µM],?,57%,31,2.2µM*,?
